Reference: the supplement of paper PMC13380429

Tested on: Vero E6 infected with SARS-CoV-2
Experiment: inhibition of SARS-CoV-2 cytopathic effect; higher = more antiviral protection, active = above 15
Details: 48 h

Measured: inhibition of SARS-CoV-2 cytopathic effect

O=C(O)c1ccc2nc(-c3cc(Cl)cc(Cl)c3)oc2c1 [tafamidis-meglumine]
inactive: 1 nM -0.14% | 8.33 nM -0.38% | 100 nM -1.04% | 833.33 nM 1.34% | 10000 nM 0.08%

CO/N=C(\C(=O)N[C@@H]1C(=O)N2C(C(=O)[O-])=C(C[N+]3(C)CCCC3)CS[C@H]12)c1csc(N)n1 [cefepime]
inactive: 1 nM 0.86% | 8.33 nM 1.89% | 100 nM 2.66% | 833.33 nM 3.19% | 10000 nM 1.42%

CNCc1ccc(C)c(NC(=O)c2ccc(Nc3nc(-c4ccccc4)c4ccccc4n3)cc2)c1
active: 10000 nM 61.3%
inactive: 1 nM -4.56% | 8.33 nM -2.52% | 100 nM -1.92% | 833.33 nM -1.96%

CN1Cc2ccccc2[C@@H]2c3cccc4[nH]cc(c34)C[C@H]21
inactive: 1 nM 0.05% | 8.33 nM 0.93% | 100 nM -1.06% | 833.33 nM 0.95% | 10000 nM 2.21%

CNCCC(Oc1ccc(C(F)(F)F)cc1)c1ccccc1 (stereo not given) [fluoxetine]
inactive: 1 nM -10.3% | 8.33 nM 0.27% | 100 nM -2.53% | 833.33 nM -3.36% | 10000 nM -9.56%

COc1ccc(C(=O)c2ccccc2)c(O)c1 [oxybenzone]
inactive: 1 nM 0.11% | 8.33 nM 2.31% | 100 nM 0.71% | 833.33 nM 0.2% | 10000 nM 0.65%

NS(=O)(=O)c1ccc2c(c1)C1C=CCC1C(c1ccc(Br)cc1)N2 (stereo not given)
inactive: 1 nM -1.04% | 8.33 nM 1.37% | 100 nM -1.73% | 833.33 nM -1.33% | 10000 nM -0.61%

OC[C@H]1O[C@H](O[C@H]2O[C@H](CO)[C@@H](O)[C@H](O)[C@H]2O)[C@H](O)[C@@H](O)[C@@H]1O [cabaletta]
inactive: 1 nM 1.34% | 8.33 nM 3.4% | 100 nM 5.33% | 833.33 nM 3.33% | 10000 nM 0.76%

CC1(C)C(/C=C/C=C/C=C/C=C2\N(CCCCS(=O)(=O)O)c3ccc4ccccc4c3C2(C)C)=[N+](CCCCS(=O)(=O)[O-])c2ccc3ccccc3c21 [indocyanine-green]
inactive: 1 nM -0.13% | 8.33 nM 1.53% | 100 nM 0.85% | 833.33 nM 1.22% | 10000 nM 0.23%

Cc1cccc(C)c1-n1c(=O)c2cnc(Nc3ccc(N4CCN(C)CC4)cc3)nc2n2c3ccccc3nc12
inactive: 1 nM -1.2% | 8.33 nM -0.67% | 100 nM -2.31% | 833.33 nM 0.21% | 10000 nM -3.38%

O=[N+]([O-])O[C@H]1CO[C@H]2[C@@H]1OC[C@H]2O[N+](=O)[O-] [isosorbide-dinitrate]
inactive: 1 nM -1.2% | 8.33 nM 2.2% | 100 nM 2.2% | 833.33 nM 1.87% | 10000 nM 3.34%

CCc1cc2c(c(CC)n1)CCC(=O)N2Cc1ccc(-c2ccccc2-c2nnn[nH]2)cc1
inactive: 1 nM -4.46% | 8.33 nM -5.09% | 100 nM -2.79% | 833.33 nM -3.64% | 10000 nM -0.49%

Nc1nc(=O)n([C@H]2C[C@H](O)[C@@H](CO)O2)cc1Cl [cytochlor]
inactive: 1 nM 0.97% | 8.33 nM 0.46% | 100 nM 0.45% | 833.33 nM 1.92% | 10000 nM -1.33%

CCS(=O)(=O)c1cccc(-c2cc(C(=O)NC3CCN(C)CC3)c(C)c3[nH]c4ncc(C)cc4c23)c1
inactive: 1 nM 3.23% | 8.33 nM 0.63% | 100 nM 1.19% | 833.33 nM -0.44% | 10000 nM -2.17%

COc1ccc(S(=O)(=O)N(C(C)=O)c2ccccc2/C=C/c2cc[n+]([O-])cc2)cc1
inactive: 1 nM 2.08% | 8.33 nM 0.26% | 100 nM -2.17% | 833.33 nM -2.71% | 10000 nM -2.49%

CC(C)c1noc(N2CCC(COc3ccc(-c4ccc(S(C)(=O)=O)cc4)nc3)CC2)n1
inactive: 1 nM -1.46% | 8.33 nM -1.84% | 100 nM -1.48% | 833.33 nM -0.49% | 10000 nM -0.23%

CCC(=O)O[C@@H](O[P@@](=O)(CCCCc1ccccc1)CC(=O)N1C[C@H](C2CCCCC2)C[C@H]1C(=O)O)C(C)C [fosinopril]
inactive: 1 nM -0.77% | 8.33 nM 0.8% | 100 nM 2.37% | 833.33 nM 1.19% | 10000 nM 3.18%

Oc1ccc(Cl)c2cccnc12 [cloxyquin]
inactive: 1 nM 1.22% | 8.33 nM 0.37% | 100 nM 2.68% | 833.33 nM 3.29% | 10000 nM -0.16%

COc1cccc(OC)c1-c1cc(C(=O)N[C@@H](CC(C)C)C(=O)O)nn1-c1ccnc2cc(Cl)ccc12
inactive: 1 nM 2.48% | 8.33 nM 1.4% | 100 nM -0.45% | 833.33 nM -0.64% | 10000 nM -0.46%

CNC(=O)[C@H](Cc1c[nH]c2ccccc12)NC(=O)[C@@H](CC(=O)NO)CC(C)C [ilomastat]
inactive: 1 nM 3.69% | 8.33 nM 1.87% | 100 nM -1.16% | 833.33 nM 2.15% | 10000 nM -0.18%

OC[C@H]1OC(O)[C@H](O)[C@@H](O)[C@@H]1O (stereo not given in full) [dextrose]
inactive: 1 nM 0.5% | 8.33 nM -0.54% | 100 nM 0.12% | 833.33 nM -9.41% | 10000 nM -1.07%

CC(C)(Sc1cc(C(C)(C)C)c(O)c(C(C)(C)C)c1)Sc1cc(C(C)(C)C)c(O)c(C(C)(C)C)c1 [probucol]
inactive: 1 nM -0.06% | 8.33 nM 2.66% | 100 nM 0.1% | 833.33 nM -0.2% | 10000 nM 1.98%

O=c1c2ccccc2oc2ccccc12 [xanthone]
inactive: 1 nM 1.22% | 8.33 nM 1.53% | 100 nM 1.84% | 833.33 nM -0.86% | 10000 nM -3.12%

C1CCC2(CC1)CCNCC2 [4,4-pentamethylenepiperidine]
inactive: 1 nM 0.06% | 8.33 nM 0.78% | 100 nM -1% | 833.33 nM 1.32% | 10000 nM 0.37%

O=C1NC(=O)[C@@]2(CCOc3ccc(F)cc32)N1 [sorbinil]
inactive: 1 nM -0.44% | 8.33 nM -2.13% | 100 nM -2.63% | 833.33 nM -0.6% | 10000 nM -0.07%

CCC(=O)O[C@]1(C(=O)CCl)[C@@H](C)C[C@H]2[C@@H]3CCC4=CC(=O)C=C[C@]4(C)[C@@]3(F)[C@@H](O)C[C@@]21C [clobetasol-propionate]
inactive: 1 nM 1.28% | 8.33 nM 1.27% | 100 nM 0.69% | 833.33 nM 0.48% | 10000 nM 3.52%

Cc1c(N)nc([C@H](CC(N)=O)NC[C@H](N)C(N)=O)nc1C(=O)N[C@H](C(=O)N[C@H](C)[C@@H](O)[C@H](C)C(=O)N[C@H](C(=O)NCCc1nc(-c2nc(C(=O)NCCC[S+](C)C)cs2)cs1)[C@@H](C)O)[C@@H](OC1OC(CO)C(O)C(O)C1OC1OC(CO)C(O)C(OC(N)=O)C1O)c1cnc[nH]1 (stereo not given in full) [bleomycin]
inactive: 1 nM -3.91% | 8.33 nM -1.18% | 100 nM -1.47% | 833.33 nM -11.3% | 10000 nM -21.5%

C[C@H]1O[C@@H](Oc2c(-c3cc(O)c(O)c(O)c3)oc3cc(O)cc(O)c3c2=O)[C@@H](O)[C@@H](O)[C@@H]1O [myricitrin]
inactive: 1 nM 0.43% | 8.33 nM -0.53% | 100 nM 0.85% | 833.33 nM -1.02% | 10000 nM -1.34%

O=C(/C=C/c1ccc(O)c(O)c1)c1ccc(O)cc1O [butein]
inactive: 1 nM -0.13% | 8.33 nM 0.3% | 100 nM 1.11% | 833.33 nM 2.97% | 10000 nM 12.1%

O=C(CCc1ccc(O)cc1)c1c(O)cc(O)cc1O [phloretin]
inactive: 1 nM -0.18% | 8.33 nM -0.18% | 100 nM 6.09% | 833.33 nM -0.49% | 10000 nM -1.02%

CN(C)CCOC(C)(c1ccccc1)c1ccccn1 (stereo not given) [doxylamine]
inactive: 1 nM -1.38% | 8.33 nM -0.13% | 100 nM -1.73% | 833.33 nM 1.53% | 10000 nM 1.43%

CC(C)(C)c1ccc(C(=O)CCCN2CCC(OC(c3ccccc3)c3ccccc3)CC2)cc1 [ebastine]
inactive: 1 nM 0.86% | 8.33 nM 1.48% | 100 nM 0.7% | 833.33 nM -2.23% | 10000 nM -4.94%

CO/N=C(\C(=O)N[C@@H]1C(=O)N2C(C(=O)OCOC(=O)C(C)(C)C)=C(C)CS[C@H]12)c1csc(N)n1 [cefetamet-pivoxil]
inactive: 1 nM -1.77% | 8.33 nM -0.88% | 100 nM -2.82% | 833.33 nM -0.78% | 10000 nM -2.04%

Cc1cc(C(=O)NOCCO)c(Nc2ccc(I)cc2F)n(C)c1=O
inactive: 1 nM -2.17% | 8.33 nM -8.75% | 100 nM -12% | 833.33 nM -15.5% | 10000 nM -16.9%

O=C(c1ccc(OCCN2CCCCC2)cc1)c1c(-c2ccc(O)cc2)sc2cc(O)ccc12 [raloxifene]
inactive: 1 nM 3.31% | 8.33 nM 1.2% | 100 nM 2.79% | 833.33 nM 4.77%
active: 10000 nM 24.4%

Cc1cn([C@H]2C=C[C@@H](CO)O2)c(=O)[nH]c1=O [stavudine]
inactive: 1 nM -1.15% | 8.33 nM 2.97% | 100 nM 4% | 833.33 nM 2.52% | 10000 nM -1.21%

FC(F)(F)Oc1ccc2nc(-c3ccc(OCCOCCOc4ccc(-c5nc6ccc(OC(F)(F)F)cc6[nH]5)nc4)cn3)[nH]c2c1
inactive: 1 nM -0.41% | 8.33 nM 1.44% | 100 nM 0.99% | 833.33 nM 3.47% | 10000 nM -6.61%
